# Results as given in the supplement of paper PMC11732987, “Enantioselective OTUD7B fragment discovery through chemoproteomics screening and high-throughput optimisation” (Communications Chemistry, 2025).
# Unmarked numbers belong to inactive results.
# Experiments:
# Assay in all cases: log2 ratio of Biotin-Ahx-Ub-VS probe labelling (fragment/DMSO); higher = less target engagement (more negative = stronger competition), active = hit call of the paper (q ≤ 0.05, log2 ratio ≤ -1)
# Conditions in all cases: compound concentration: 200 uM; treatment time: 3 h
# [1] = target: T1, USP19 (UniProt O94966)
# T1 sequence (whole entry): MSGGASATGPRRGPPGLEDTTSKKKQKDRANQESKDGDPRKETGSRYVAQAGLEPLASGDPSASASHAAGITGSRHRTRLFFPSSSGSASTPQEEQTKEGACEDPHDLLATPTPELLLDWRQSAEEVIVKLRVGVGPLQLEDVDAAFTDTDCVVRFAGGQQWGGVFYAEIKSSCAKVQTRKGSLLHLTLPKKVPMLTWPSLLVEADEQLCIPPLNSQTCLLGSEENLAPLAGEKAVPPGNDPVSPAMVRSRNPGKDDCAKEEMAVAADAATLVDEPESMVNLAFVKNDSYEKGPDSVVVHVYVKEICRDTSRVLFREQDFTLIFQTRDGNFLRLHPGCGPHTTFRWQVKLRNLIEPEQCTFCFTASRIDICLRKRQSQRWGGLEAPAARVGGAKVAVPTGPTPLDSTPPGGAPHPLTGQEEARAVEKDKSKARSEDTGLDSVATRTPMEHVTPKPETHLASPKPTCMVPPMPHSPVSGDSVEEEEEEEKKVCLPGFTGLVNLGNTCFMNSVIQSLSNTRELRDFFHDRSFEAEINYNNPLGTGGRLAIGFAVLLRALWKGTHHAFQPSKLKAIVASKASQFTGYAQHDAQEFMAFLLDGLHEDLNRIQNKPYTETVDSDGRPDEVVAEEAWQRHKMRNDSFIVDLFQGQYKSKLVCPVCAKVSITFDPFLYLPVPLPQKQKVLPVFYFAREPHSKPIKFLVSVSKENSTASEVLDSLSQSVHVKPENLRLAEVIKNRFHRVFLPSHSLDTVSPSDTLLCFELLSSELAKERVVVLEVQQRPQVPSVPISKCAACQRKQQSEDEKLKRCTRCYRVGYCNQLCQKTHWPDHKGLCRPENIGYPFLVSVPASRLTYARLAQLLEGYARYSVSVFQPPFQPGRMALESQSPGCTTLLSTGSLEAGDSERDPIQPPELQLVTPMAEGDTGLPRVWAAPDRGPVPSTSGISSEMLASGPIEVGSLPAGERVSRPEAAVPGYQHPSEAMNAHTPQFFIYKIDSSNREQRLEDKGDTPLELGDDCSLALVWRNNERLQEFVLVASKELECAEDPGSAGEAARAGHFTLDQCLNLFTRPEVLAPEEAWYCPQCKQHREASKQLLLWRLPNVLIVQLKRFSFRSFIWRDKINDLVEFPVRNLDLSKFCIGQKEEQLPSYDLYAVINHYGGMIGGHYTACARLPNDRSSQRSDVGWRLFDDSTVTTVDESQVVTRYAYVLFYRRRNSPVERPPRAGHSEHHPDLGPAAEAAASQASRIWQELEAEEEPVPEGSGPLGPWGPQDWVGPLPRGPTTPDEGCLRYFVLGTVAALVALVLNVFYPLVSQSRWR
# Outline: (§1)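 Each value is an average log2 ratio of fragment to vehicle, tested by unpaired t-test. The underlying Spectronaut label-free quantities were global-median-normalised, and only proteins with ≥2 unique peptides were included. Triplicate HEK293T lysate samples (495 µg) were exposed to fragment at 200 µM or vehicle for 3 h, then to Biotin-Ahx-Ub-VS at 0.5 µM final for 1 h, before NeutrAvidin enrichment of labelled DUBs, LysC and trypsin digestion, and diaPASEF LC-MS/MS.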
# [2] = target: USP24 (UniProt Q9UPU5)
# USP24, sequence (Q9UPU5 whole entry): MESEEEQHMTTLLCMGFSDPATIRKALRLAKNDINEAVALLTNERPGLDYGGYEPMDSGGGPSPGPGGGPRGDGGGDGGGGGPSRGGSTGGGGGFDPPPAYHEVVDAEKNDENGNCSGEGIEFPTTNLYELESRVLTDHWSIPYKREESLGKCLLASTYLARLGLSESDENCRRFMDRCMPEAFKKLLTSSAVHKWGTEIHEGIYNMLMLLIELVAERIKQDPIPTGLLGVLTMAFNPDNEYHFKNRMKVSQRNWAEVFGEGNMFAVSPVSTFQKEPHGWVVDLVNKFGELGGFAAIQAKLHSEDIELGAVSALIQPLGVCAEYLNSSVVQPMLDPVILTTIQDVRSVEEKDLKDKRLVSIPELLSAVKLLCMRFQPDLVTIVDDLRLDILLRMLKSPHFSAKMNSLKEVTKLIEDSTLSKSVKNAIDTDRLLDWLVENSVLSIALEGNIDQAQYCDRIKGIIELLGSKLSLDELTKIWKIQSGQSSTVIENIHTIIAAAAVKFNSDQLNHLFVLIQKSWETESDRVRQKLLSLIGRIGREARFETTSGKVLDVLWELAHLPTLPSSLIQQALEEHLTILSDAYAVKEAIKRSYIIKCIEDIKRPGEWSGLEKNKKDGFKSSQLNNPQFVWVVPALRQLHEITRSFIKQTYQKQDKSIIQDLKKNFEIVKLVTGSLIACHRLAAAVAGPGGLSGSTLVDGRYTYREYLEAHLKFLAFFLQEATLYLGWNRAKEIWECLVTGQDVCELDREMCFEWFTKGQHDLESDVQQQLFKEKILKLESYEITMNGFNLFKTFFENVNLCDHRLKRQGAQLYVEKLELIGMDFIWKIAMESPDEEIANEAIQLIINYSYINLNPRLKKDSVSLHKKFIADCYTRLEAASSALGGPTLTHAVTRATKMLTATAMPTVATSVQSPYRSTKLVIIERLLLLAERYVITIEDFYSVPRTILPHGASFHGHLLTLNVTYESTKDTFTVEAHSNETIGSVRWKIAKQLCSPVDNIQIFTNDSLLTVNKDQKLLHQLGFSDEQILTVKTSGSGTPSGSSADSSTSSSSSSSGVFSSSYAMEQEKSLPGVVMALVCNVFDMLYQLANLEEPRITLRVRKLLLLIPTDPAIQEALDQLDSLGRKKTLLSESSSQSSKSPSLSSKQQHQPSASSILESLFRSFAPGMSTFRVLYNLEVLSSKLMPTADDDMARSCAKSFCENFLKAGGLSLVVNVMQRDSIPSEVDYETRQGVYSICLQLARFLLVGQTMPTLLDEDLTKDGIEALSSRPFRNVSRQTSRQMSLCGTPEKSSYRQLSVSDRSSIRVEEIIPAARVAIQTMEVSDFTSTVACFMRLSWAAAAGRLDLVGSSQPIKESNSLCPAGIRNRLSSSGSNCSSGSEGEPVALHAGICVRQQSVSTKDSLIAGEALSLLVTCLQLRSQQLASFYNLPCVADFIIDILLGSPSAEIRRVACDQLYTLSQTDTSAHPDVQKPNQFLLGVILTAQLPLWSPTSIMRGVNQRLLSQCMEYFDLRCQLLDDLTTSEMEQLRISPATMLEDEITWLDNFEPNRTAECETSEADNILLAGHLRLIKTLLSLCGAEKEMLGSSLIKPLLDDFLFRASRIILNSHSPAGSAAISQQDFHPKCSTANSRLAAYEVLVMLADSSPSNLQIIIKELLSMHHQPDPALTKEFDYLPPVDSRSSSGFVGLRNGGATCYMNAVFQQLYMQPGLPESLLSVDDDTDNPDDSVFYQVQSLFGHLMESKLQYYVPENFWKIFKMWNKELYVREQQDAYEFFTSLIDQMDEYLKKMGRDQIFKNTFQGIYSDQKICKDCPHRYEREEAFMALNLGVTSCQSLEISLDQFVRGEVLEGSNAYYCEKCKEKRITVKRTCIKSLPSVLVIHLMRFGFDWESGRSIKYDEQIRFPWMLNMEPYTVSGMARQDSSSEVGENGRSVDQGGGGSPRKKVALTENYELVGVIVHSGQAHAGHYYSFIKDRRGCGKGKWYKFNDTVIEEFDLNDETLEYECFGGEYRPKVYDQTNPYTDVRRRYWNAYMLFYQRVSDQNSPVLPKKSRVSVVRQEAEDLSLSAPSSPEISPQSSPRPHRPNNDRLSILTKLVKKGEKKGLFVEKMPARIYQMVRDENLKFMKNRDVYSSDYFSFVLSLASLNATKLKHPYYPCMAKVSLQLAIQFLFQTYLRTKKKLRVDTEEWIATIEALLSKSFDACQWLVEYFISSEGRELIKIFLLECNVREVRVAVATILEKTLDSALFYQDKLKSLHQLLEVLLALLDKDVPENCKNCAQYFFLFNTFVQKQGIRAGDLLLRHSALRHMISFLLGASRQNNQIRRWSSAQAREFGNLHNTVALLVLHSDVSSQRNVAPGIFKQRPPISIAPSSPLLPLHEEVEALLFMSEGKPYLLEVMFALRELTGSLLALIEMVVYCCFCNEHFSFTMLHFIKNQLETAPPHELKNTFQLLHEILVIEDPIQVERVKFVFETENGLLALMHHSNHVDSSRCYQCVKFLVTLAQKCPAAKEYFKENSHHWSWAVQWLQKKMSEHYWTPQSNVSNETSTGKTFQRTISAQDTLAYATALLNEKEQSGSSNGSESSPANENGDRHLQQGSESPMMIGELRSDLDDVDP
# Outline: as §1
# [3] = target: T2, USP25 (UniProt Q9UHP3)
# T2 sequence (whole entry): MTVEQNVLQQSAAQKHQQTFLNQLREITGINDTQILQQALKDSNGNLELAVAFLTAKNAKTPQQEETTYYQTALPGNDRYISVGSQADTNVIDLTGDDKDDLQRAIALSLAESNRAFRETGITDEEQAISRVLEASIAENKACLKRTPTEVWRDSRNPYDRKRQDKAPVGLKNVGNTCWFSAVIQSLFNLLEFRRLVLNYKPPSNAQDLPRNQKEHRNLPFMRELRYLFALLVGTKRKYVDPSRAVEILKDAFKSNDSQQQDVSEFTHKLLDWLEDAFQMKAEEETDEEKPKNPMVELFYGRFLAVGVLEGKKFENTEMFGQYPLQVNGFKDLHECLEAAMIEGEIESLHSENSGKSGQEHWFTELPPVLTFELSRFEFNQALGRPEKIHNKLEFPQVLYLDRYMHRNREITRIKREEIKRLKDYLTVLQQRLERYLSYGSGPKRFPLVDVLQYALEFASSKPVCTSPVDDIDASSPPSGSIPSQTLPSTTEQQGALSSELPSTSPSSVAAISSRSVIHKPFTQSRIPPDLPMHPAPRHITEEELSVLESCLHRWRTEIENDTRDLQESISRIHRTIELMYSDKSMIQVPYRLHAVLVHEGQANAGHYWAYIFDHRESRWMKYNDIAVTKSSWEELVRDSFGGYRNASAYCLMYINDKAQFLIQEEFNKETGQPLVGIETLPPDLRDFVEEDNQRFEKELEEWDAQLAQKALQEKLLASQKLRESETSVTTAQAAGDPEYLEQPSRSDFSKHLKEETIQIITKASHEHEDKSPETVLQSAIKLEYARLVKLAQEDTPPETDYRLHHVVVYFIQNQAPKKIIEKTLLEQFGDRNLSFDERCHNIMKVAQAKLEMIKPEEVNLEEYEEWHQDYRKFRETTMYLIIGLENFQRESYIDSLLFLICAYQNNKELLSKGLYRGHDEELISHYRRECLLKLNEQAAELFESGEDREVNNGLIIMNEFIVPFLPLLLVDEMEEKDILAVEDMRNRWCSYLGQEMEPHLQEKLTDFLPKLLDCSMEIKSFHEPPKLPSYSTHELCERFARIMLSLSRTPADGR
# Outline: as §1
# [4] = target: T3, USP28 (UniProt Q96RU2)
# T3 sequence (whole entry): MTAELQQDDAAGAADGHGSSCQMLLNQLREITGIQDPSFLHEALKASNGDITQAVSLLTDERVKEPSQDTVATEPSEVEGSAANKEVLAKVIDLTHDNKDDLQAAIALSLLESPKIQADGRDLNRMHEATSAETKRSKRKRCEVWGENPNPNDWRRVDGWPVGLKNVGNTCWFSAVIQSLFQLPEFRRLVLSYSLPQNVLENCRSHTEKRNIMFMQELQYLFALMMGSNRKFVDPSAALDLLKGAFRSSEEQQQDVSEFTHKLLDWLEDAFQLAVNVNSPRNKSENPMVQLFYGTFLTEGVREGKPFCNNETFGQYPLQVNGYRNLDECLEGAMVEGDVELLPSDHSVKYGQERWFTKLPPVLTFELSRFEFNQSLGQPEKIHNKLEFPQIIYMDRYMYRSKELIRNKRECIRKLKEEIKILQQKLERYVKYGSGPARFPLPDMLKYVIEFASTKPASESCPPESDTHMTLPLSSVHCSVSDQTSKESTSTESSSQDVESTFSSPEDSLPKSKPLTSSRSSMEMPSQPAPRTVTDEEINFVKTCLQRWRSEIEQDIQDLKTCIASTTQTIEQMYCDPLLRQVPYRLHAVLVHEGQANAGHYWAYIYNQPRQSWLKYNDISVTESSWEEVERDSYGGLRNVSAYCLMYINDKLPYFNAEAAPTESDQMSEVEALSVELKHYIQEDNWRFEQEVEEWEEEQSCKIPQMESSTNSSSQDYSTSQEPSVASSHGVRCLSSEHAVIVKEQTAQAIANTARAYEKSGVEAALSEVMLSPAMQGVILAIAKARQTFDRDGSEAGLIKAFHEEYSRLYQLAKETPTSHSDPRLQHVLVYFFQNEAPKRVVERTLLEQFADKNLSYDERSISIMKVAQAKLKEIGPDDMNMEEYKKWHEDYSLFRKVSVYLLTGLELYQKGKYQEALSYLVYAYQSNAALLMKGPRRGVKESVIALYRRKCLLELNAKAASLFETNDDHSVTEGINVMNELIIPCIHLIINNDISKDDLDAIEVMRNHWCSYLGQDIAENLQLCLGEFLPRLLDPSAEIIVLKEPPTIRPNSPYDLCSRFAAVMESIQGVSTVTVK
# Outline: as §1
structure (smiles),measurement,setting,value
Cn1cc(CN(Cc2ccc(Cl)cc2)C(=O)CCl)cn1,log2 ratio of Biotin-Ahx-Ub-VS probe labelling,[1],-0.653
same,log2 ratio of Biotin-Ahx-Ub-VS probe labelling,[2],-1.49 (active)
same,log2 ratio of Biotin-Ahx-Ub-VS probe labelling,[3],-0.161
same,log2 ratio of Biotin-Ahx-Ub-VS probe labelling,[4],-0.648
